Shown are actives, neighbours in structure and some others; about 5.9% of the full set was active somewhere.
VP16 counter = VP16 counterscreen qHTS for inhibitors of ROR gamma transcriptional activity | Drosophila S2 Gal4-VP16 UAS-luciferase, luminescence, 20 h | Potency, µM (titrated, usually from 53.6 µM), for inactives: top-dose activity, negative = inhibition, most hits filed as inhibitors | 310,000 compounds, 3.5% hits;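 further: Gal4-VP16 expression switched on by copper sulfate through the metallothionein promoter; on the % scale 0 is the no-effect control and ±100 the full control effect; nearly all actives have a fitted effect of over 50% in size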
HEK293 tox = qHTS of GLP-1 Receptor Inverse Agonists: Cytotox Screen | 410,000 compounds, 0.13% hits | Potency, µM (titrated, usually from 38.3 µM), for the others: top-dose activity change, negative = inhibition, most hits filed as inhibitors | AID 624418, 2012 | HEK293 cAMP-luciferase reporter cells, luminescence, 24 h;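 further: loss of luciferase light is scored as toxicity; on the % scale 0 is the no-effect control and ±100 the full control effect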
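To flag toxic compounds, the library was rerun on cells for 24 hr at 37 deg C and 5% CO2. Viability-linked luminescence was captured 12 min after adding luciferase detection reagent.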
RORg inh = qHTS for inhibitors of ROR gamma transcriptional activity. Nuclear receptor ROR-gamma (Mus musculus), P51450. Drosophila S2 Gal4-RORgamma UAS-luciferase reporter, 20 h. Potency, µM (highest dose often 53.6 µM), for inactives: top-dose activity change, negative = inhibition, actives largely listed as inhibitors. 310,000 compounds, 5.4% hits. AID 2551, 2010; further: on the % scale 0 is the no-effect control and ±100 the full control effect; nearly all actives have a fitted effect of over 60% in size
Target sequence (P51450 whole entry, looked up, the tested form may be a part): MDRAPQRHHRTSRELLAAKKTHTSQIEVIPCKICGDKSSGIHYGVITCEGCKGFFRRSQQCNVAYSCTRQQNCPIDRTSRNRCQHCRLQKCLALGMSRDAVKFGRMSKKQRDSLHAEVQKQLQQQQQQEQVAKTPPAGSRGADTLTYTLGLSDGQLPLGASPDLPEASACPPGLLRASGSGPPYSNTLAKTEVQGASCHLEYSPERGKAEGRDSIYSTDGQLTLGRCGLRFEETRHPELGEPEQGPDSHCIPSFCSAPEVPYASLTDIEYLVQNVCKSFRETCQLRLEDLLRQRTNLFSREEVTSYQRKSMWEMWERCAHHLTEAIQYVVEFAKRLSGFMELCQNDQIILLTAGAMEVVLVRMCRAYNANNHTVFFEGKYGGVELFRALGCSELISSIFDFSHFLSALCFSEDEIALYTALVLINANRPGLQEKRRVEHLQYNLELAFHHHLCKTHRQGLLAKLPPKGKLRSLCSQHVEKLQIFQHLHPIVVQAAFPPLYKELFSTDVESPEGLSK
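Luminescence from a UAS-regulated Photinus luciferase reporter in stably transfected Drosophila Schneider cells is measured; decreased signal marks ROR gamma inhibition. Fusion expression is induced by 700 uM copper sulfate for 20 hr.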
GLP1R ag = qHTS of GLP-1 Receptor Agonists; Glucagon-like peptide 1 receptor (Homo sapiens), P43220; HEK293 GLP-1R CRE-luciferase, luminescence, 4-6 h; cells express a hypersensitive GLP-1R form; Potency, µM (doses to about 45.6 µM), without a hit: at the highest dose activation, most hits filed as activators; 380,000 compounds, 0.007% hits; AID 624172, 2012; further: % of control where 0% means no effect
GLP-1R inv ag = qHTS of GLP-1 Receptor Inverse Agonists (Inhibition Mode); HEK293 GLP-1R CRE-luciferase, luminescence, 24 h; GLP-1R form is constitutively active; Potency, µM (doses to about 38.3 µM), for the others: at the highest dose activity change, negative = inhibition, hits mostly inhibitors; 410,000 compounds, 1.6% hits; AID 624417, 2012; further: on the % scale 0 is the no-effect control and ±100 the full control effect; nearly all actives have a fitted effect of over 55% in size
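Inverse agonists were sought by their lowering of basal cAMP reporter luciferase output in HEK293 cells stably carrying constitutively active human GLP-1R, after 24 h compound treatment.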
Starred values were filed as active, the others as inactive; ? = inconclusive; · = no result given; [ ] = another dose, or the depositor's remark. The call rests on the fitted dose curve; in most records, active means well fitted curve in the direction sought with a large enough effect; inconclusive means small, poorly fitted or top-dose-only effect, or another doubt; inactive means no such curve, though single readings can be large; an effect the other way counts as inactive or inconclusive. Potency means the concentration at half of the fitted maximal effect.

SMILES | VP16 counter | HEK293 tox | RORg inh | GLP1R ag | GLP-1R inv ag
COc1ccc(-c2[nH]ncc2CN(C)CCCN2CCOCC2)cc1F | -16% | -5% | 13% | 3% | 16%
Cc1nc(Nc2ccc(Cl)cc2Cl)sc1C(=O)Nc1ccccc1 | ? | -13% | ? | 11% | 10µM*
O=C(N/N=C/c1ccccn1)c1cc(-c2ccc(Cl)cc2)nc2ccccc12 | 0.71µM* | ? | 0.4µM* | 3% | ?
CCOc1ccc(S(=O)(=O)N2CCC(C(=O)N3CCN(c4ccccc4F)CC3)CC2)cc1C | -7% | 10% | 22% | 2% | 5.6µM*
S=C1NC[C@H](CC2CCCCC2)N1CCCCC1CCCCC1 | 3.2µM* | 18% | 1.1µM* | 0% | -8%
O=c1c(-c2cc(F)cc(F)c2)nc2cncnc2n1Cc1ccc(F)cc1 | 2% | · | -2% | · | ·
O=C(N/N=C/c1cn(-c2ccccc2)nc1-c1cccnc1)c1ccc(F)cc1 | 4µM* | -20% | 2.8µM* | 6% | -14%
CCCn1c(=S)[nH]c2cc(Cl)ccc21 | 18µM* | -16% | 5µM* | 15% | -8%
COC(=O)c1ccccc1NC(=O)C1CC(c2ccccc2O)=NO1 (centres undefined) | ? | 8% | 13µM* | -1% | 0%
COCCn1c(=O)c(-c2ccc(F)cc2)nc2cnc(N3CCOCC3)nc21 | -11% | · | 43% | · | ·
CCN(Cc1nc2ccccc2c(=O)[nH]1)C(=O)COc1ccccc1Cc1ccccc1 | · | -25% | · | 17% | 13µM*
CCCP(=O)(CCC)CCP(=O)(c1ccccc1)c1ccccc1 | -2% | -3%[1.53 µM] | 13µM* | -2% | 7%
CCOC(=O)c1ccccc1NC(=O)Cn1c(=O)n(CCC(=O)NCc2ccccc2OC)c(=O)c2ccccc21 | · | -6% | · | -4% | 9%
CC(C)(C)OC(=O)NCc1ccc(CNC(=O)c2[nH]cnc2C(=O)N[C@@H](Cc2ccccc2)C(=O)OC(C)(C)C)cc1 | 20µM* | -7% | 11µM* | 2% | ?
Cc1cc2n(n1)SC(Nc1ccc(F)c(Cl)c1)N2 (centres undefined) | 1.1µM* | ? | 0.63µM* | 0% | 0%
CCCCc1n[nH]c(=S)n1Cc1ccc(Cl)cc1 | 7.1µM* | -18% | 4µM* | 19% | ?
COc1ccc(C(=O)c2no[n+]([O-])c2C(=O)c2ccc(OC)cc2)cc1 | ? | ? | ? | -2% | 0%
CC(C)N(C(=O)CSc1nc2ccccc2n1Cc1ccccc1F)C(C)C | ? | -3% | ? | 4% | 2.2µM*
COc1cc(NC(=S)NCc2cccs2)cc(OC)c1 | 11µM* | -5% | 5µM* | 15% | 9%
Cc1cccc(N/C=C/C(=O)c2cccs2)c1C | ? | 18% | 10µM* | -35% | ?
CCN(CC)CC#CCC(O)(c1ccccc1)c1ccccc1 | 2% | -19% | -9% | 4% | ?
NCCCCC(NC(CCc1ccccc1)C(=O)O)C(=O)N1CCCC1C(=O)O (centres undefined) | 0% | · | 10% | · | ·
C/C(=N\NC(=O)c1n[nH]c2c1CCC2)c1cccs1 | 3.5µM* | -20% | 2.5µM* | -1% | -24%
COc1ccc(C(=O)NC(=S)N(Cc2ccccc2)Cc2ccccc2)cc1 | 0.56µM* | ? | 0.16µM* | 2% | ?
CCOc1ccccc1CNC(=O)CCn1ccc2cc(S(=O)(=O)N3CCC(C)CC3)ccc21 | · | -7% | · | · | ?
SMILES | VP16 counter | HEK293 tox | RORg inh | GLP1R ag | GLP-1R inv ag
Cc1cc(Cl)ccc1NC(=S)NCCCO | -2% | -10% | 7% | 0% | 21%
Cc1c(Cl)cccc1NC(=S)N1CCCN(Cc2ccc(F)cc2)C1 | ? | ? | 16µM* | 6% | ?
O=C(COc1ccc(Cl)cc1Cl)NC(=O)NC1CCCC1 | · | -2% | · | 27% | ?
Cc1cccc(NS(=O)(=O)c2nnc(NC(=O)c3ccc(Cl)cc3)s2)c1 | -1% | -4% | 27% | -5% | ?
COc1ccccc1C1CC(c2ccco2)=NN1c1ccccc1 (centres undefined) | -6% | 170% | -19% | -2% | 10µM*
O=S(=O)(N/N=C/c1ccc2c(c1)OCCO2)c1ccccc1 | -19% | -7% | 23% | 6% | -20%
CCN1C(=O)C(Cc2nc3ccccc3c(=O)n2-c2ccccc2)c2cc(Br)ccc21 (centres undefined) | · | -3% | · | · | -25%
COc1cc(/C=N/N(c2ccccc2)c2ccccc2)ccc1O | ? | ? | 1% | -42% | ?
CC(C)N(Cc1ccccc1)C(=S)NCc1ccccc1 | -4% | 3% | ? | 5% | ?
CCOC(=O)C1CCCN(S(=O)(=O)c2ccc(S(=O)(=O)N(CC)CC)cc2)C1 (centres undefined) | 4.5µM* | -3% | 6.3µM* | 8% | ?
CCc1ccc2[nH]c(=O)c(CN(CCN(CC)CC)C(=O)NC3CCCCC3)cc2c1 | 1% | ? | 21% | 9% | 10µM*
CC(=O)OCC1OC(C#CC(C)(C)C)C=CC1OC(C)=O (centres undefined) | 5%[10 µM] | · | ? | · | ·
COc1ccc(C2N=C(c3ccccc3)C(C)(C)N2O)cc1OC (centres undefined) | -17% | ? | 10µM* | 14% | 1%
C[C@H]1CCC[C@]2(C)C[C@H]3OC(=O)C(CN4CCCCCC4)[C@H]3C=C12 (some centres undefined) | -23% | ? | ? | -7% | 11µM*
COc1cccc(/C=N/NC(=O)CSc2ccccc2C)c1O | 0.79µM* | ? | 0.71µM* | -13% | ?
Cc1ccc(-c2c(CN3CCN(c4cccc(C)c4)C(C)C3)csc2C)cc1 (centres undefined) | · | -13% | · | · | -29%
Cc1ccc(NC(=O)CSc2nnc(NC(=O)c3ccc(S(=O)(=O)N4CCOCC4)cc3)s2)cc1 | 32µM* | 17% | -103% | 1% | 16%
CC1CCN(c2ccc(-c3ccc(NC(=O)C(F)(F)F)cc3)nn2)CC1 | -29% | -7% | 5.6µM* | -3% | ?
N#Cc1ccc(-c2nc3ccc(Br)cc3c(=O)n2O)cc1 | -2% | 2% | -39% | -1% | 3%
O=C(Nc1ccc(F)cc1)c1oc2ccccc2c1NC(=O)C1CCCCC1 | · | 4% | · | 0% | -8%
CCc1nnc(NC(=O)c2cccc(OC)c2)s1 | 1% | 8% | -38% | -10% | 0%
Cc1ccccc1N=C(NOCc1ccc(Cl)cc1Cl)c1nonc1N | -7% | -12% | -9% | -5% | 0%
COc1ccc(NC(=O)c2cccc(N3CCCS3(=O)=O)c2)cc1 | · | -10% | · | · | -6%
O=C(NC(=S)Nc1nc2c(s1)CCCC2)c1ccc(C(=O)c2ccccc2)cc1 | ? | 4% | ? | -2% | 20%
COc1cccc(Nc2ncc3ncc(=O)n(C)c3n2)c1 | -16% | · | ? | · | ·
